According to PubChem BioAssay (NCATS):
Results filed as inconclusive are left out. The source made the active and inactive calls. Unless noted, the call rests on the fitted dose curve; in most records, active means well fitted curve in the direction sought with a large enough effect; inconclusive means small, poorly fitted or top-dose-only effect, or another doubt; inactive means no such curve, though single readings can be large; an effect the other way counts as inactive or inconclusive.

Legend:
[1] = AP1 Signaling Pathway (AID 357; active means well fitted curve in either direction with a large enough effect, not every such curve was filed as active;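 further: ME-180 reporter cells stimulated with EGF at its EC50 level; on the % scale 0 is the no-effect control and ±100 the full control effect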)
Summary of the method: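 Read-out was the 460nm/530nm emission ratio (excitation 405nm) after CCF4 loading for 2.5 hours at room temperature. Cells carried an AP-1-driven beta-lactamase reporter, were stimulated with EC50 EGF plus compound for 5 hours, and AC50 values came from titrations.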

[2] = NFAT Signaling Pathway (AID 444; active means well fitted curve in either direction with a large enough effect, not every such curve was filed as active;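 further: carbachol stimulus at about its EC50 of 1 µM final; on the % scale 0 is the no-effect control and ±100 the full control effect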); details: Jurkat NFAT-bla M1, carbachol, beta-lactamase ratio, 5 h; at 17.2 µM (top of the series) unless noted
Summary of the method: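 Jurkat cells with NFAT-driven β-lactamase reporter and co-expressed M1 receptor, stimulated with carbachol (final 1 uM, ~EC50), compound titration, 5 h at 37 °C. CCF4 loaded 1 h at RT; 460/530 nm ratio gave %activity and AC50.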

[3] = biological target: Cytochrome P450 1A2 (Homo sapiens) (UniProt P05177); assay: p450-cyp1a2 (AID 410; calls by dose curve; further: potency means the concentration at half of the fitted maximal effect;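 on activity change, negative = inhibition: -100% = full effect of reference inhibitor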)
Summary of the method: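 O-Demethylation of luciferin 6' methyl ether by human CYP1A2 is monitored as luciferase luminescence. Substrate sits at Km (100uM); enzyme is 20nM. Values are scaled to 57 uM furafylline as maximal inhibition.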

[4] = Stat Signaling Pathway (AID 446; active means well fitted curve in either direction with a large enough effect, not every such curve was filed as active;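 further: ME-180 cervical cancer cells given 40 pM IL-6 alongside compound; SIE-controlled beta-lactamase reporter measured as 460/530 nm FRET emission ratio; on the % scale 0 is the no-effect control and ±100 the full control effect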)
Summary of the method: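 FRET read-out (405 nm excitation, 460/530 nm emission) of a beta-lactamase reporter under a STAT-inducible element in ME-180 cervical carcinoma cells. Cells with compound receive 40 pM IL-6 for 5 h. Values are normalised to AC90 stimulation and AC90 JAK-inhibitor controls.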

[5] = biological target: Glucocorticoid receptor (Homo sapiens) (UniProt P04150); assay: GR-GFP Redistribution (AID 450;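 active means compounds whose dose series gives a full or clear partial fitted curve of increased nuclear translocation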; further: potency means the concentration at half of the fitted maximal effect); details: U2OS GR-GFP nuclear translocation, laser cytometry, 2 h
[6] = biological target: Glucocorticoid receptor (Homo sapiens) (UniProt P04150); assay: GR-EFC Redistribution (AID 451; calls by dose curve; further: potency means the concentration at half of the fitted maximal effect); details: CHO-K1 GR-EFC translocation, beta-gal luminescence, 2 h
Summary of the method: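 CHO-K1 cells expressing nuclear EA and GR-ED fragments of b-gal; compounds titrated up to 46 uM final, 2 h at 37 C. GR nuclear translocation read as complemented b-gal luminescence after 1 h RT detection.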

[7] = Cell Viability - BJ (AID 421; calls by dose curve;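 further: potency means the concentration at half of the fitted maximal effect; cells exposed to compound for 40 hours at 37 °C before readout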); details: BJ fibroblast viability, qHTS
Summary of the method: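 Cytotoxicity as drop in intracellular ATP (CellTiter-Glo, 20 min RT) after 40 hr compound exposure of BJ fibroblasts at 37 °C. Titrations scaled between DMSO and 100 uM tamoxifen, Hill-fitted for AC50.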

[8] = Cell Viability - Jurkat (AID 426;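 active means dose-dependent loss of cell ATP signal giving a full or clear fitted curve, ranked by lower potency value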;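 further: potency means the concentration at half of the fitted maximal effect; cells exposed to compound for 40 hours at 37 °C before ATP read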); details: qHTS
Summary of the method: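 Cells of the human T-cell leukemia line Jurkat (E6-1) are seeded at 5000 per well, treated with compound across a concentration range for 40 hours at 37 °C, then lysed with CellTiter-Glo; luminescence reports ATP.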

[9] = Cell Viability - HepG2 (AID 433; calls by dose curve;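 further: potency means the concentration at half of the fitted maximal effect; potency for ATP loss meaning cytotoxicity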); details: qHTS
Summary of the method: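 Cytotoxicity is scored as loss of intracellular ATP in HepG2 cells exposed to compounds for 40 h. Concentration-response curves, normalized to DMSO and 100 uM tamoxifen, give AC50 values.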

[10] = Cell Viability - MRC5 (AID 434; calls by dose curve;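 further: potency means the concentration at half of the fitted maximal effect; potency reflects cytotoxicity seen as loss of intracellular ATP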); details: MRC5 lung fibroblast viability, qHTS
Summary of the method: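 ATP luminescence read-out (CellTiter-Glo, 20 min RT) after 40 hr, 37 °C compound exposure of 1500 MRC5 cells/well. Data normalized to DMSO (basal) and 100 uM tamoxifen (100% inhibition); AC50 from standard Hill equation.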

[11] = Cell Viability - SK-N-SH (AID 435; calls by dose curve;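 further: potency means the concentration at half of the fitted maximal effect; compound exposure lasted 40 h at 37 °C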); details: SK-N-SH neuroblastoma cell viability qHTS
Summary of the method: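 Cells seeded at 1500 per well and incubated 5 hr at 37 °C. Compound added, then 40 hr at 37 °C. CellTiter-Glo added, 20 min at room temperature, luminescence read.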

[12] = Cell Viability - N2a (AID 540);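 further: cells exposed to compound for 40 h at 37 °C; nearly all actives have a fitted effect of over 45% in size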; further: potency means the concentration at half of the fitted maximal effect;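 on activity change, negative = cytotoxicity: plate controls were DMSO alone for no effect and tamoxifen control for full effect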
Summary of the method: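 Cytotoxicity was scored as loss of cellular ATP in N2a cells, a mouse neuroblastoma line. Compounds are applied in a qHTS concentration series for 40 hr at 37 °C.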

[13] = Cell Viability - NIH 3T3 (AID 541); details: NIH 3T3 cell viability, qHTS; activity change, negative = cytotoxicity: at 92.2 µM (top of the series); further: nearly all actives have a fitted effect of over 25% in size; further: potency means the concentration at half of the fitted maximal effect;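 on activity change, negative = cytotoxicity: plate controls were DMSO alone for no effect and tamoxifen positive control for full effect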
Summary of the method: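 Cells seeded at 1000/well, rested 5 hr at 37 °C, then dosed and incubated 40 hr at 37 °C. CellTiter-Glo added, 20 min room temperature, luminescence read. AC50 by Hill fit.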

[14] = Cell Viability - HUV-EC-C (AID 542); further: on the % scale 0 is the no-effect control and ±100 the full control effect; nearly all actives have a fitted effect of over 35% in size
Summary of the method: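 Cells were seeded at 1000 per well and incubated 5 hr at 37 °C before compound addition. After 40 hr at 37 °C, CellTiter-Glo reagent was added for 20 min and luminescence read. AC50 values came from Hill-equation modelling.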

[15] = Cell Viability - H-4-II-E (AID 543); further: nearly all actives have a fitted effect of over 35% in size; further: potency means the concentration at half of the fitted maximal effect
Summary of the method: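 Cells seeded at 1500 per well and rested 5 hr; compounds added; 40 hr incubation at 37 °C; CellTiter-Glo added, 20 min at room temperature; luminescence read. Hill-equation fits gave AC50.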

[16] = Cell Viability - SH-SY5Y (AID 544); details: SH-SY5Y neuroblastoma cell viability; viability change, negative = cytotoxic: at 92.2 µM (top of the series); further: nearly all actives have a fitted effect of over 55% in size; further: potency means the concentration at half of the fitted maximal effect;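 on viability change, negative = cytotoxic: 0% = DMSO alone and -100% = 100 µM tamoxifen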
Summary of the method: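 Cells were plated at 1500 per well and allowed 5 hr at 37 °C. Compounds were added across a concentration range and incubated 40 hr at 37 °C. CellTiter-Glo was added for 20 min at room temperature before luminescence reading.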

[17] = Cell Viability - Mesenchymal (AID 546);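 further: cells exposed to compound for 40 hours before reading; 0% = DMSO only and -100% = 100 µM tamoxifen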
Summary of the method: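 Human renal mesenchymal cells (glomerulus-derived), 1000 cells/well, 5 hr 37 °C pre-incubation; compound 40 hr, 37 °C; CellTiter-Glo, 20 min RT; luminescence; AC50 via Hill equation.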

[18] = Cellular Toxicity (caspase-3) HepG2 (AID 654);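 further: cells exposed to compound for 16 hours before reading; 0% = DMSO alone and 100% = caspase signal from 100 µM tamoxifen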
Summary of the method: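 Caspase 3/7 activation in HepG2 is measured as rising luminescence after a 16 hr treatment at 37 °C. Values are scaled between DMSO basal and 100 uM tamoxifen, and AC50 is fitted with the Hill equation.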

Cytochrome P450 1A2 (Homo sapiens), sequence (P05177 whole entry, looked up): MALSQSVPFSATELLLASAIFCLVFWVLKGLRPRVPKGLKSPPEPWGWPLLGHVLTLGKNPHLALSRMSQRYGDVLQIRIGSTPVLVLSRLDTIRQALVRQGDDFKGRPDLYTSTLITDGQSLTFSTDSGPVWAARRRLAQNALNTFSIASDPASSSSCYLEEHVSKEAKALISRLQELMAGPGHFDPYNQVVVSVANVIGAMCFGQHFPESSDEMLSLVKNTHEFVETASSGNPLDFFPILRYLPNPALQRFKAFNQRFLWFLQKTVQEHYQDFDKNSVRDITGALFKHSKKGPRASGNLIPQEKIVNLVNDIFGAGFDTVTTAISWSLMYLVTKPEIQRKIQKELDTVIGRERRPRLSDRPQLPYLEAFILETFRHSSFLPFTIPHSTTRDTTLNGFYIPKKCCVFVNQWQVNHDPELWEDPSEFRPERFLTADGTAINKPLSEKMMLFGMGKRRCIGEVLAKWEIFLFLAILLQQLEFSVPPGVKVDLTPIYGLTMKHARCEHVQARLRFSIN
Glucocorticoid receptor (Homo sapiens), sequence (P04150 whole entry, looked up, the tested form may be a part): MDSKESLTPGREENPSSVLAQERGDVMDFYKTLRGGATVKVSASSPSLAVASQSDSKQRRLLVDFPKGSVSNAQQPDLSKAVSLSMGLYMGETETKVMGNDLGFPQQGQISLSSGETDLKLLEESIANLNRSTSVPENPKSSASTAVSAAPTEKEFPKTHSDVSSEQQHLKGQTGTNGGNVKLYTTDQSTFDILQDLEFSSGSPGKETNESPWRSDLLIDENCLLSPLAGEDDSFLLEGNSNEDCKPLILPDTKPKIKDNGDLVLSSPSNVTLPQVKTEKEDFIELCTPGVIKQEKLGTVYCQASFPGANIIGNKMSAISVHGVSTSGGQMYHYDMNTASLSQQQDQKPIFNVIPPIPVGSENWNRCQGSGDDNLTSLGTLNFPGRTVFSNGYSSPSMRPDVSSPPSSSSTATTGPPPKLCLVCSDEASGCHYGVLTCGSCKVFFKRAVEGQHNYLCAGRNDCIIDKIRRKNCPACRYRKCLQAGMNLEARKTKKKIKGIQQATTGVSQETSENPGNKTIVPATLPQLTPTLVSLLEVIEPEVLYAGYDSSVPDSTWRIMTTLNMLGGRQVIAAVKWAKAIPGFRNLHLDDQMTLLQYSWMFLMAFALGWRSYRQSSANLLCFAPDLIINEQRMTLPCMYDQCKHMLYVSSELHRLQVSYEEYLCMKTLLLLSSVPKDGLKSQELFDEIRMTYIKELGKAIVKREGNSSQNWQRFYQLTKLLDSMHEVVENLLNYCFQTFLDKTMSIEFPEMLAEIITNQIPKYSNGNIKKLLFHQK

O=C1C(=O)c2ccccc2C(O)=C1C1CCC(c2ccc(Cl)cc2)CC1 (centres undefined)
inactive: outcome [1] | activity change, negative = inhibition [2] -25%

NS(=O)(=O)c1cc(C(=O)O)cc(N2CCCC2)c1Oc1ccccc1
active: Potency [5] 2.81 µM
inactive: outcome [1] | Potency [3] | activity change, negative = inhibition [2] -7.88% | outcome [4] | Potency [6] > 20.6 µM

CCOC(=O)Nc1ccc2c(c1)N(C(=O)CCN1CCOCC1)c1ccccc1S2
inactive: Potency [3] | Potency [6] > 20.6 µM

O=c1[nH]c(=O)n([C@H]2C[C@H](O)[C@@H](CO)O2)cc1F
inactive: outcome [1] | outcome [4] | Potency [5] > 20.6 µM

NC(=O)c1ccccc1O
inactive: Potency [7] > 92 µM | Potency [8] > 92 µM | Potency [9] > 92 µM | Potency [10] > 92 µM | Potency [11] > 92 µM | Potency [12] | activity change, negative = cytotoxicity [13] 6.43% | outcome [14] | Potency [15] | viability change, negative = cytotoxic [16] 4.84% | outcome [17] | outcome [18]

CC(C)(C)NCC(O)COc1cccc2c1C[C@H](O)[C@H](O)C2 (some centres undefined)
inactive: outcome [1] | activity change, negative = inhibition [2] 1.44% | Potency [5] > 20.6 µM

CCCCC(CC)COC(=O)c1ccc(N(C)C)cc1 (centres undefined)
inactive: Potency [7] > 92 µM | Potency [8] > 92 µM | Potency [9] > 92 µM | Potency [10] > 92 µM | Potency [11] > 92 µM | Potency [12] | activity change, negative = cytotoxicity [13] -7.45% | outcome [14] | Potency [15] | viability change, negative = cytotoxic [16] 0.409% | outcome [17] | outcome [18]

O=C(O)CCNC(=O)c1ccccc1
inactive: outcome [1] | activity change, negative = inhibition [2] 3.54% | Potency [5] > 20.6 µM

O=C(c1ccc(F)cc1)C1CCN(CCn2c(=S)[nH]c3ccccc3c2=O)CC1
active: Potency [3] 15.8 µM
inactive: Potency [5] > 46 µM | Potency [6] > 46 µM

Oc1c(Cl)cc(Cl)c(Cl)c1Cc1c(O)c(Cl)cc(Cl)c1Cl
active: Potency [9] 10.7 µM | Potency [12] 0.794 µM | activity change, negative = cytotoxicity [13] -102% | Potency [15] 31.6 µM | Potency [16] 15.8 µM
inactive: Potency [7] 0.536 µM | outcome [17] | outcome [18]

CC(=O)O[C@]1(C(C)=O)CC[C@H]2[C@@H]3C=C(C)C4=CC(=O)CC[C@]4(C)[C@H]3CC[C@@]21C
active: Potency [5] 0.00185 µM
inactive: outcome [1] | activity change, negative = inhibition [2] -25.3%

COc1cc([C@H]2Oc3cc([C@H]4Oc5cc(O)cc(O)c5C(=O)[C@@H]4O)ccc3O[C@@H]2CO)ccc1O
active: Potency [13] 31.6 µM | Potency [15] 31.6 µM | viability change, negative = cytotoxic [16] -84.4%
inactive: Potency [7] > 92 µM | Potency [9] > 92 µM | Potency [10] > 92 µM | Potency [11] > 92 µM | Potency [12] | outcome [14] | outcome [17] | outcome [18]

CN(C)CCOC(=O)C(c1ccccc1)C1(O)CCCC1 (centres undefined)
active: activity change, negative = inhibition [2] -76.1%
inactive: outcome [1] | Potency [5] > 20.6 µM

CN1CCc2cccc3c2[C@H]1Cc1ccc(O)c(O)c1-3
inactive: Potency [5] > 46 µM | Potency [6] > 46 µM

Oc1ccc(Cl)cc1Cc1cc(Cl)ccc1O
active: Potency [9] 40.6 µM | Potency [12] 31.6 µM | activity change, negative = cytotoxicity [13] -84.9% | viability change, negative = cytotoxic [16] -85.8%

CCCCc1cc2ccccc2c(OCCN(C)C)n1
inactive: Potency [5] > 20.6 µM | Potency [6] > 20.6 µM
active: Potency [3] 0.0794 µM

CCCCN1C[C@H](O)[C@@H](O)[C@H](O)[C@H]1CO
inactive: outcome [1] | activity change, negative = inhibition [2] 14.7% | Potency [5] > 20.6 µM

Cl/C(=C\n1cncn1)c1ccc(Cl)cc1Cl
inactive: Potency [5] > 46 µM | Potency [6] > 46 µM
active: Potency [3] 0.0631 µM

CC[N+](C)(CC)CCOC(=O)C(O)(c1ccccc1)C1CCCCC1 (centres undefined)
inactive: outcome [1] | Potency [5] > 20.6 µM
active: activity change, negative = inhibition [2] -95.5%

C=C[C@H]1CN2CC[C@H]1C[C@@H]2[C@@H](O)c1ccnc2ccc(OC)cc12
inactive: Potency [7] > 92 µM | Potency [9] > 92 µM | Potency [10] > 92 µM | Potency [11] > 92 µM | Potency [12] | outcome [14] | Potency [15] | viability change, negative = cytotoxic [16] -25.7% | outcome [17] | outcome [18]
